Data published in ChEMBL document CHEMBL1157539, “Thousands of chemical starting points for antimalarial lead identification” (Nature, 2010).

Columns and labels:
Assay type in all cases: functional
Plasmodium falciparum [1] = assay: GSK_TCMDC: Inhibition of Plasmodium falciparum 3D7 in whole red blood cells, using parasite LDH activity as an index of growth. Test compounds present at 2uM
Plasmodium falciparum [2] = assay: GSK_TCMDC: Inhibition of Plasmodium falciparum Dd2 in whole red blood cells, using parasite LDH activity as an index of growth. Test compounds present at 2uM
HepG2 = assay: GSK_TCMDC: Percent inhibition of human HepG2 cell line. Test compounds present at 10uM.

Row | SMILES | Inhibition (Plasmodium falciparum [1]) | Inhibition (Plasmodium falciparum [2]) | Inhibition (HepG2)
1 | CC(C)C[C@@H]1C(=O)N[C@H](C2Cc3ccccc3C2)C(=O)N1[C@@H](C(=O)O)c1ccc(F)cc1F | 98% | 0% | 10%
2 | CCn1c(SCC(=O)Nc2cc(C(F)(F)F)ccc2Cl)nc2ccccc2c1=O | 93% | 95% | 8%
3 | Cl.N=C(NCCCc1ccccc1)c1cccc(C(=N)NCCCc2ccccc2)n1 | 98% | 0% | 44%
4 | Cl.Cn1ncc2c3c(CCN4CCC(NCc5ccc6c(c5)NC(=O)CO6)CC4)c(Cl)cnc3ccc21 | 100% | 92% | 18%
5 | Cc1cc(N)c2cc(NC(=O)c3cccc4ccccc34)ccc2n1.Cl | 98% | 13% | 18%
6 | CCCCCCn1c(Sc2ccc(C#N)c([N+](=O)[O-])c2)nnc1-c1cc(OC)cc(OC)c1 | 95% | 41% | 35%
7 | N#Cc1ccc(-n2cc(C(=O)Nc3ccc4c(c3)CCN(C3CCC3)CC4)c(C(F)(F)F)n2)cc1.O=C(O)C(F)(F)F | 100% | 99% | 37%
8 | COc1cc2c(cc1S(=O)(=O)c1ccc(COc3ccc(C(F)(F)F)cc3)cc1)CNCC2.Cl | 100% | 89% | 32%
9 | CC(C)(CN1CCCC1)CN(Cc1ccc(-c2ccc(C(F)(F)F)cc2)cc1)C(=O)Cn1c(CCc2cccc(F)c2F)nc(=O)c2ccccc21.O=C(O)C(O)C(O)C(=O)O | 97% | 64% | 57%
10 | Br.CCCC1N=C(N)N=C(N)N1c1ccc(C)cc1 (configuration not stated) | 94% | 2% | 1%
11 | CCN1CCN(c2ccc(Nc3ccnc4ccc(Br)cc34)cc2)CC1 | 98% | 86% | 37%
12 | CCC(C(=O)Nc1cc(=O)[nH]c2nc(-c3ccco3)nn12)c1ccccc1 (configuration not stated) | 87% | 68% | 2%
13 | Cc1cccc2nc(-c3cccc(-c4ccc(NC(=O)CN5CCOCC5)cc4)c3)[nH]c12 | 94% | 12% | 59%
14 | CCc1cn(CCc2ccccc2)c2ccc(C(=O)N[C@@H](Cc3ccccc3)[C@H](O)CNC(C)(C)CCCC(C)C)cc12.O=CO | 98% | 99% | 66%
15 | CN1CCC(Oc2cc(CN3CC[C@H](NC(=O)c4ccc(Cl)c(Cl)c4)C3)ccc2I)C1.O=C(O)C(F)(F)F (some centres not stated) | 97% | 24% | 68%
16 | COc1cc(Cc2cnc(N)nc2N)c2c(c1OC)OC(C)C=C2 (configuration not stated) | 87% | 1% | 0%
17 | COc1ccc(-c2ccc(NC(=O)c3cccc(Cl)c3)c(F)c2)cc1CN1CCCN(C)CC1.O=C(O)C(F)(F)F | 100% | 42% | 43%
18 | Cc1cc(C)c(NC(=O)NC2CCN(CCCCCNC(=O)/C=C/c3ccc(Cl)c(Cl)c3)C2)c(C)c1 (configuration not stated) | 99% | 48% | 23%
19 | Br.CC1(C)NC(N)=NC(=N)N1OCCCc1cccc(C(F)(F)F)c1 | 95% | 95% | 62%
20 | CS(=O)(=O)O.NC1=NC(CCc2ccccc2)N(c2ccccc2)C(N)=N1 (configuration not stated) | 94% | 15% | 1%
21 | CN(C)CC1c2[nH]c3ccccc3c2CCN1C(=O)Nc1ccc(Cl)c(Cl)c1.Cl (configuration not stated) | 90% | 32% | 99%
22 | CN(CCCCNC(=O)c1cc2ccccc2[nH]1)C1CC2(CCN(C(=O)OC(C)(C)C)CC2)c2ccccc21 (configuration not stated) | 86% | 75% | 12%
23 | COc1ccc2ncc(Cl)c(NCC3(O)CCC(NCc4ccc5c(n4)NC(=O)CS5)CC3)c2n1.Cl (configuration not stated) | 96% | 31% | 39%
24 | CCN1CCC(N(Cc2ccc(-c3ccc(C(F)(F)F)cc3)cc2)C(=O)Cn2c(SCc3cccc(F)c3F)cc(=O)c3ccccc32)C1.O=C(O)C(O)C(O)C(=O)O (configuration not stated) | 90% | 91% | 42%
25 | Cc1ccc(O)cc1Nc1ccnc2cc(-c3csc(CN(C)CCN(C)C)n3)ccc12 | 100% | 80% | 3%
26 | COc1ccc2nccc([C@@H](O)CN3CCC(NC(=O)C(c4cc5ccccc5o4)N4CCN(Cc5ccccc5)CC4)CC3)c2c1 (some centres not stated) | 91% | 75% | 30%
27 | Cc1cc(Nc2ccc3c(c2)CCC3)n2ncnc2n1 | 86% | 48% | 4%
28 | COc1cc(NC(=O)CCCN2CCN(c3cccc(Cl)c3Cl)CC2)ccc1N1CCN(C(C)C)CC1.Cl | 99% | 59% | 31%
29 | CS(=O)(=O)CCNCc1nc(-c2ccc3ncnc(Nc4ccc(OCc5ccccc5)c(Cl)c4)c3c2)cs1.Cl | 99% | 55% | 13%
